Screening results deposited in PubChem BioAssay by National Center for Advancing Translational Sciences (NCATS).
Most compounds without a hit are left out; they make up all but 19% or so of the library.
HT1080NT lethal: qHTS for induction of synthetic lethality in tumor cells producing 2HG: qHTS for the HT-1080-NT fibrosarcoma cell line; HT-1080-NT fibrosarcoma viability, CellTiter-Glo ATP luminescence, 48 h; AID 686970, 2013; Potency, µM (titrated, usually from 46.1 µM), without a hit: at the top dose activity, negative = less viability, hits mostly cytotoxic; actives 1.6% (n = 360,000);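 further: NT is the 2HG producing partner of a matched IDH1 knockdown line; potency means the concentration at half of the fitted maximal effect; 0% = DMSO-treated cells and -100% = media-only wells without cells; nearly all actives have a fitted effect of over 55% in size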
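Read-out is CellTiter-Glo luminescence after 10 minutes at room temperature, following 48 hours' compound treatment of HT-1080-NT cells (750 cells/well, RPMI, 5% FBS, 37 degrees C).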
HT1080 IDH1KD tx: qHTS for induction of synthetic lethality in tumor cells producing 2HG: qHTS for the HT-1080-IDH1KD cell line; HT-1080 IDH1 knockdown viability, ATP luminescence, 48 h; Potency, µM (doses to about 46.1 µM), inactives show at the top dose activity, negative = toxicity, usual class: cytotoxic; actives 2% (n = 360,000); AID 686971, 2013;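 further: potency means the concentration at half of the fitted maximal effect; 0% = DMSO wells and -100% = cell-free medium wells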
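Knockdown cells (IDH1KD HT-1080) received compounds 2 h after plating at 750 cells/well and were kept 48 h at 37 °C in 5% FBS RPMI. A CellTiter-Glo luminescence read gave % activity for curve fitting.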
DT40 TDP1 no CPT: qHTS for Inhibitors of human tyrosyl-DNA phosphodiesterase 1 (TDP1): qHTS in cells in absence of CPT; AID 686978, 2013; actives 15% (n = 420,000); Potency, µM (doses to about 46.2 µM), for inactives: top-dose activity change, negative = growth inhibition, actives largely listed as inhibitors; DT40 Tdp1-/- hTDP1 cells, no CPT, ATP luminescence, 48 h; further: potency means the concentration at half of the fitted maximal effect; nearly all actives have a fitted effect of over 55% in size
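Camptothecin absent (DMSO only). Human TDP1-complemented DT40 knockout cells, 400 cells/well, 37 °C for minimum 48 hr; ATP measured via CellTiter-Glo, 30 min dark incubation, luminescence.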
TDP1 cell CPT: qHTS for Inhibitors of human tyrosyl-DNA phosphodiesterase 1 (TDP1): qHTS in cells in presence of CPT; AID 686979, 2013; actives 12% (n = 420,000); Potency, µM (top dose mostly 46.2 µM), for inactives: at the top dose activity change, negative = growth inhibition, usual class: inhibitors; chicken DT40 Tdp1-/-;hTDP1 cells + 20 nM CPT, ATP luminescence, 48 h; further: potency means the concentration at half of the fitted maximal effect; nearly all actives have a fitted effect of over 55% in size
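Chicken DT40 Tdp1-/- cells complemented with human TDP1, 400 cells/well, exposed to compounds plus 20 nM camptothecin for at least 48 h at 37 C; viability read as ATP content by CellTiter-Glo luminescence.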
IL1B secr inh: qHTS for Inhibitors of Inflammasome Signaling: IL-1-beta AlphaLISA Primary Screen | activity change, % at 57.5 µM | actives 4.7% (n = 360,000) | THP-1 LPS/ATP IL-1B secretion, AlphaLISA, 16 h; hits give low values | AID 743279, 2014; in the data active means activity change below about -50%; inconclusive means mostly about -30% to -49%
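THP-1 cells pretreated 1 hr with compounds (up to 57.5 uM final), then stimulated with LPS (250 ng/mL final) plus ATP (1.25 mM final); secreted IL-1B measured by AlphaLISA after 16 hr, decreased signal indicating inhibition.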
The depositor's hits bear a star; ? = inconclusive; . = no result given; ! = a repeat was not active; [ ] = dose if it differs, or a comment. Unless noted, the call rests on the fitted dose curve; in most records, active means well fitted curve in the direction sought with a large enough effect; inconclusive means small, poorly fitted or top-dose-only effect, or another doubt; inactive means no such curve, though single readings can be large; an effect the other way counts as inactive or inconclusive. Unless noted, on the % scale 0 is the no-effect control and ±100 the full control effect.

SMILES | HT1080NT lethal | HT1080 IDH1KD tx | DT40 TDP1 no CPT | TDP1 cell CPT | IL1B secr inh
COc1ccc(C(=O)Nc2ccnn2C2CCN(Cc3ccccn3)CC2)cc1 | 9% | 10% | 21% | -4% | 0
O=C(CSc1n[nH]c(=O)n1-c1ccccc1)N1CCOCC1 | 19% | 0% | -5% | 2% | -25
Cc1ccccc1OCCn1cnc2cc([N+](=O)[O-])ccc2c1=O | -16% | -20% | 21µM* | 18µM* | 0
COc1ccc(CN2CCC(C(=O)NCCc3ccc(OC)c(OC)c3)CC2)c(OC)c1 | -1% | 7% | ? | -3% | -5
COc1ccc(-c2nc3ccccc3nc2-c2ccc(OC)cc2)cc1 | -1% | 0% | -23% | -22% | -7
O=C(Cc1cccs1)Nc1c(C(=O)Nc2ccc(F)cc2)oc2ccccc12 | . | . | -21% | -25% | .
COc1ccc(C(=O)Nc2ccc(N3CCN(C(=O)c4cccs4)CC3)cc2)cc1Br | -19% | -27% | 18µM* | 21µM* | -23
COc1ccc2oc(C(=O)OCC(=O)N3CCC(C)CC3)c(C)c2c1 | -1% | -3% | -16% | ? | -55*
CCOc1ccc(CN(C)C(=O)CNC(=O)c2ccccc2)cc1 | 15% | 1% | 5% | -19% | 11
COc1ccccc1CNC(=O)c1cnc(SC)nc1C | . | . | 15µM* | 23µM* | .
O=C(NN=C1CCC(=NNC(=O)c2ccccn2)CC1)c1ccccn1 | -17% | -11% | -23% | 2% | -11
CCCCCCn1c(=O)n2n(c1=O)[C@@H]1CN(S(=O)(=O)c3ccc(C)cc3)C[C@]1(O)[C@@H](OC(=O)Nc1c(C)noc1C)C2 | -1% | -3% | 29µM* | ? | -5
CN(C(=O)C1CCN(S(=O)(=O)c2cccs2)CC1)c1ccccc1 | -3% | 5% | 16µM* | ? | 6
COc1ccc(-c2cc(CCCC(=O)NCCc3ccccc3)no2)cc1 | -4% | -7% | ? | ? | 8
COc1cc(Cl)cc(/C=C/c2ccc3ccccc3n2)c1OC(C)=O | 15µM* | 15µM* | ? | ? | -102*
CN(C(=O)C1CCCN(c2ncnc3c2nc2n3CCCCC2)C1)c1cccc(Cl)c1 (configuration not stated) | ? | ? | 12µM* | 13µM* | -5
CC(C)=CCc1c(O)cc(O)c2c1OC(c1ccc(O)cc1)CC2=O (configuration not stated) | -7% | -8% | ? | ? | 1
COc1ccccc1-c1nnc(NC(=O)c2ccc(S(=O)(=O)N(C)Cc3ccccc3)cc2)o1 | ? | ? | 9.2µM* | 13µM* | 34
CN(CC(=O)O)c1ccc(/C=C/c2ccnc3ccccc23)cc1 | . | . | 20µM* | 11µM* | .
COc1ccc(/C=C/C(=O)c2nc3ccccc3n2CC(=O)c2ccc(OC)cc2)cc1 | -3% | -8% | -13% | 4% | -27
COc1ccc(-c2nc3cnc(OC)nc3n(CCc3ccccc3)c2=O)cc1 | . | . | 7% | -11% | .
O=C(Nc1ccon1)c1ccc(N2CCCCC2)c([N+](=O)[O-])c1 | -1% | -3% | ? | ? | ?
O=C1C=CC(=O)N1 | ? | ? | 3.3µM* | 3.3µM* | -12
Cc1cc2c(NCc3ccccc3)ncnc2s1 | -9% | ? | 6.5µM* | ? | ?
COc1cc(NC(C)CCCN)c2nc(C)ccc2c1Oc1ccc(F)cc1 (configuration not stated) | -10% | -29% | 10µM* | 26µM* | -17
SMILES | HT1080NT lethal | HT1080 IDH1KD tx | DT40 TDP1 no CPT | TDP1 cell CPT | IL1B secr inh
C(=N\N1CCN(Cc2ccccc2)CC1)/c1cccs1 | 23% | 8% | -18% | -12% | 17
CC[C@@H]1C/C=C\Cc2ccccc2[C@@H](C(=O)C[C@H](O)CC(C)=O)OC1=O | 4% | 4% | -4% | 15% | 5
COc1ccccc1C1=NOC(COc2ccc3c(C)cc(=O)oc3c2)C1 (configuration not stated) | 0.92µM* | 0.73µM* | 0.82µM* | 0.82µM* | 14
Cc1cn2c(=O)cc(COC(=O)c3cccc(NC(=O)COc4ccc(Cl)cc4)c3)nc2s1 | . | . | -12% | -2% | .
COc1ccc(OC)c(S(=O)(=O)NC2CC(=O)N(c3cccc(F)c3)C2)c1 (configuration not stated) | 3% | 4% | ? | -4% | 0
COc1ccc(CCNC2CCC(c3ccccc3)CC2)cc1 (configuration not stated) | 18µM* | ? | ? | -73% | ?
CCc1nnc2c(NCc3ccccc3OC)nc3ccccc3n12 | . | . | -7% | -29% | .
O=C1CC(c2ccccc2)c2cccc(F)c21 (configuration not stated) | 16% | 4% | -26% | -2% | 10
COc1ccc(-c2cc(C(=O)OCC(=O)N3CCCCC3)c3ccccc3n2)cc1OC | -3% | 10% | 21µM* | ? | 12
Cc1cc(C)nc(N/N=C/c2ccc(Cl)cc2)n1 | 16% | 12% | -1% | -15% | -24
O=C(c1ccco1)N1CCN(c2ncnc3scc(-c4ccccc4)c23)CC1 | 7.3µM* | 10µM* | 16µM* | 16µM* | 1
Cc1ccccc1CS(=O)(=O)c1ncc(Cl)c(C(=O)Nc2ccc(F)cc2)n1 | ? | ? | 2.1µM* | 3.3µM* | -98*
CSc1ncccc1C(=O)Nc1cccc(S(=O)(=O)N2CCCCC2)c1 | -4% | 0% | 15µM* | ? | 10
OC(COc1cccc2ccccc12)CN1CCN(c2ccccc2)CC1 (configuration not stated) | -23% | -2% | ? | 18µM* | -14
Cc1ccccc1Nc1c(-c2cccc(N(C)C)c2)nc2ccc(Br)cn12 | . | . | 23µM* | 13µM* | .
CCc1ccc(-c2cc(C)no2)cc1S(=O)(=O)N1CCN(c2ccc(C(C)=O)cc2)CC1 | -2% | -9% | 18µM* | ? | -17
CCC/C(O)=C1\C(=O)CC(C)(C)CC1=Nc1ccccc1O | -7% | -3% | ? | ? | 7
CC(=O)Nc1cccc(NC(=O)Cc2csc(COc3cccc(C)c3)n2)c1 | . | . | 21µM* | 15µM* | .
CCC(C)[C@H]1COCCS(=O)(=O)N1Cc1ccccc1 (some centres not stated) | 9% | 13% | -27% | -8% | -6
COc1cccc(/C=N/NC(=S)NCCc2ccccc2)c1 | -29% | ? | ? | ? | 34
